This excerpt belongs to a sample that is enriched for the strongest signals.
Tests used:
Test in all cases: glycan array binding signal (z-score within array); higher = stronger binding
Conditions in all cases: glycan notation: IUPAC condensed, linker removed
[1] = target: Fuc(a1-2)Gal(b1-3)GalNAc(b1-3)Gal(a1-4)Gal(b1-4)Glc
In short: (§1)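 Negative Z-scores can be read as non-binding. The Z-score is calculated within each array and then averaged across arrays of one protein sequence at different concentrations or buffers and across linkers. Arrays, 3228 in all, were curated from the Consortium for Functional Glycomics database and kept only where the protein sequence was available.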

[2] = target: Fuc(a1-2)Gal(b1-4)GlcNAc(b1-2)[Fuc(a1-2)Gal(b1-4)GlcNAc(b1-4)]Man(a1-3)[Fuc(a1-2)Gal(b1-4)GlcNAc(b1-2)Man(a1-6)]Man(b1-4)GlcNAc(b1-4)GlcNAc
In short: as §1

[3] = target: Fuc(a1-2)Gal(b1-4)[Fuc(a1-3)]GlcNAc
In short: as §1

[4] = target: Fuc(a1-2)Gal(b1-4)[Fuc(a1-3)]GlcNAc(b1-2)Man(a1-3)[Fuc(a1-2)Gal(b1-4)[Fuc(a1-3)]GlcNAc(b1-2)Man(a1-6)]Man(b1-4)GlcNAc(b1-4)[Fuc(a1-6)]GlcNAc
In short: as §1

[5] = target: Fuc(a1-2)[Gal(a1-3)]Gal(b1-3)GalNAc(b1-3)Gal(a1-4)Gal(b1-4)Glc
In short: as §1

[6] = target: Fuc(a1-2)[Gal(a1-3)]Gal(b1-4)GlcNAc
In short: as §1

[7] = target: Fuc(a1-2)[GalNAc(a1-3)]Gal(b1-4)GlcNAc(b1-3)GalNAc
In short: as §1

[8] = target: Fuc(a1-2)[GalNAc(a1-3)]Gal(b1-4)GlcNAc(b1-6)GalNAc
In short: as §1

[9] = target: Fuc(a1-3)[Gal(b1-4)]GlcNAc(b1-2)Man(a1-3)[Fuc(a1-3)[Gal(b1-4)]GlcNAc(b1-2)Man(a1-6)]Man(b1-4)GlcNAc(b1-4)GlcNAc
In short: as §1

[10] = target: Fuc(a1-3)[Gal(b1-4)]GlcNAc(b1-3)GalNAc
In short: as §1

[11] = target: Gal(a1-3)Gal(b1-3)[Fuc(a1-4)]GlcNAc(b1-2)Man(a1-3)[Gal(a1-3)Gal(b1-3)[Fuc(a1-4)]GlcNAc(b1-2)Man(a1-6)]Man(b1-4)GlcNAc(b1-4)GlcNAc
In short: as §1

[12] = target: Gal(a1-3)Gal(b1-4)GlcNAc(b1-2)Man(a1-3)[Gal(a1-3)Gal(b1-4)GlcNAc(b1-2)Man(a1-6)]Man(b1-4)GlcNAc(b1-4)GlcNAc
In short: as §1

[13] = target: Gal(a1-3)Gal(b1-4)[Fuc(a1-3)]GlcNAc(b1-2)Man(a1-3)[Gal(a1-3)Gal(b1-4)[Fuc(a1-3)]GlcNAc(b1-2)Man(a1-6)]Man(b1-4)GlcNAc(b1-4)GlcNAc
In short: as §1

[14] = target: Gal(a1-4)Gal(b1-3)GlcNAc(b1-2)Man(a1-3)[Gal(a1-4)Gal(b1-3)GlcNAc(b1-2)Man(a1-6)]Man(b1-4)GlcNAc(b1-4)GlcNAc
In short: as §1

[15] = target: Gal(b1-3)GlcNAc(b1-2)Man(a1-3)[Gal(b1-3)GlcNAc(b1-2)Man(a1-6)]Man(b1-4)GlcNAc(b1-4)GlcNAc
In short: as §1

[16] = target: Gal(b1-3)GlcNAc(b1-3)Gal(b1-4)GlcNAc
In short: as §1

[17] = target: Gal(b1-3)[Neu5Ac(a2-6)]GlcNAc(b1-4)Gal(b1-4)Glc
In short: as §1

[18] = target: Gal(b1-4)GlcNAc(b1-3)Gal(b1-4)GlcNAc(b1-2)[Gal(b1-4)GlcNAc(b1-3)Gal(b1-4)GlcNAc(b1-6)]Man(a1-6)[Gal(b1-4)GlcNAc(b1-3)Gal(b1-4)GlcNAc(b1-2)Man(a1-3)]Man(b1-4)GlcNAc(b1-4)[Fuc(a1-6)]GlcNAc
In short: as §1

[19] = target: Gal(b1-4)GlcNAc(b1-3)Gal(b1-4)GlcNAc(b1-3)Gal(b1-4)GlcNAc(b1-2)Man(a1-3)[Gal(b1-4)GlcNAc(b1-3)Gal(b1-4)GlcNAc(b1-3)Gal(b1-4)GlcNAc(b1-2)Man(a1-6)]Man(b1-4)GlcNAc(b1-4)GlcNAc
In short: as §1

[20] = target: Gal(b1-4)GlcNAc(b1-3)Gal(b1-4)GlcNAc(b1-3)Gal(b1-4)GlcNAc(b1-2)[Gal(b1-4)GlcNAc(b1-3)Gal(b1-4)GlcNAc(b1-3)Gal(b1-4)GlcNAc(b1-6)]Man(a1-6)[Gal(b1-4)GlcNAc(b1-3)Gal(b1-4)GlcNAc(b1-3)Gal(b1-4)GlcNAc(b1-2)Man(a1-3)]Man(b1-4)GlcNAc(b1-4)[Fuc(a1-6)]GlcNAc
In short: as §1

[21] = target: Gal(b1-4)GlcNAc(b1-3)Gal(b1-4)GlcNAc(b1-3)Gal(b1-4)GlcNAc(b1-3)Gal(b1-4)GlcNAc(b1-2)Man(a1-3)[Gal(b1-4)GlcNAc(b1-3)Gal(b1-4)GlcNAc(b1-3)Gal(b1-4)GlcNAc(b1-3)Gal(b1-4)GlcNAc(b1-2)Man(a1-6)]Man(b1-4)GlcNAc(b1-4)[Fuc(a1-6)]GlcNAc
In short: as §1

[22] = target: Gal(b1-4)GlcNAc(b1-3)Gal(b1-4)GlcNAc(b1-3)[Gal(b1-4)GlcNAc(b1-3)Gal(b1-4)GlcNAc(b1-6)]GalNAc
In short: as §1

[23] = target: Gal(b1-4)GlcNAc(b1-6)[Gal(b1-4)GlcNAc(b1-3)]GalNAc
In short: as §1

Gal6S(b1-4)GlcNAc6S = target: Gal6S(b1-4)GlcNAc6S
In short: as §1

GalNAc(b1-3)GlcNAc = target: GalNAc(b1-3)GlcNAc
In short: as §1

[24] = target: GalNAc(b1-4)GlcNAc(b1-2)Man(a1-3)[GalNAc(b1-4)GlcNAc(b1-2)Man(a1-6)]Man(b1-4)GlcNAc(b1-4)GlcNAc
In short: as §1

Glc(b1-4)Glc = target: Glc(b1-4)Glc
In short: as §1

GlcA(b1-3)Gal = target: GlcA(b1-3)Gal
In short: as §1

[25] = target: GlcA3S(b1-3)Gal(b1-4)GlcNAc(b1-2)Man
In short: as §1

[26] = target: GlcNAc(a1-4)Gal(b1-4)GalNAc
In short: as §1

B1: PX14343E-bfa-545-24-545 (Bacteroides fragilis) (protein)
chain: LDRYPQEELSDGSFWKTPDDANKVVSDLYGYLSTWDQDNDINSDNATMGIKWAAGNVSKGIYDPADQGWSGDYANVRQCNLILSKIDEIPDYPEADKTKALGQVYFFRAYIYFNLIRSFGDVPYIDKPLDLKDMEGITRMPRAEVYEKIMADFDKAIAALPTEWGASDYGRVTKGAAMAMKARAALYYGNWDTAATEAKNVMDLGLYELYDKDNTGKYAELFWEKADGCDEFILVTQFNYPDKTHYLMGWECFPTKGWGGMNPTQSLVDAFEDSEGAPISKSKIYDPTDPFKNRDPRLEVDILHDGEEMYGVTIKVAPLASSGSTGINQHNDATETGYYGQKWLDPSLDPLSDGWNMGKDWVHIRYAEVLLTYAEAKNELQGLDPEAFDAVNQVRRRVGMPELQNTDPSKPTYCATQDDLRQRIRNEWRVEFCLEGGKRMWDIRRWGIAKDVLNAPFEGLKYKIVDNPNDPDKKVDGGKMCILYQGDPIILSGSRYSDNNYLFPVPQSEIDLNPALTQNPGY
[1]
  glycan array binding signal (z-score): -0.281
[2]
  glycan array binding signal (z-score): -0.211
[3]
  glycan array binding signal (z-score): -0.665
[4]
  glycan array binding signal (z-score): 0.859
[5]
  glycan array binding signal (z-score): -0.61
[6]
  glycan array binding signal (z-score): -0.855
[7]
  glycan array binding signal (z-score): -0.508
[8]
  glycan array binding signal (z-score): 0.103
[9]
  glycan array binding signal (z-score): 4.63
[10]
  glycan array binding signal (z-score): 1.3
[11]
  glycan array binding signal (z-score): 2.95
[12]
  glycan array binding signal (z-score): 4.55
[13]
  glycan array binding signal (z-score): 3.48
[14]
  glycan array binding signal (z-score): 2.18
[15]
  glycan array binding signal (z-score): 0.652
[16]
  glycan array binding signal (z-score): -0.675
[17]
  glycan array binding signal (z-score): -0.838
[18]
  glycan array binding signal (z-score): 1.62
[19]
  glycan array binding signal (z-score): 3.79
[20]
  glycan array binding signal (z-score): 4.56
[21]
  glycan array binding signal (z-score): 2.87
[22]
  glycan array binding signal (z-score): 2.88
[23]
  glycan array binding signal (z-score): -0.034
Gal6S(b1-4)GlcNAc6S
  glycan array binding signal (z-score): -0.429
GalNAc(b1-3)GlcNAc
  glycan array binding signal (z-score): 0.169
[24]
  glycan array binding signal (z-score): 1.25
Glc(b1-4)Glc
  glycan array binding signal (z-score): 0.195
GlcA(b1-3)Gal
  glycan array binding signal (z-score): -0.027
[25]
  glycan array binding signal (z-score): -0.441
[26]
  glycan array binding signal (z-score): 0.655

Reference: the supplement of paper PMC8728848
